Source: PubChem BioAssay (National Center for Advancing Translational Sciences (NCATS))
HTT cytoprotect = protects HTT-Q103 PC12 cells, measured by ATP. 230,000 tested, 0.14% active. Potency, µM (highest dose often 56.4 µM), for inactives: cytoprotection (ATP increase), most hits filed as activators. PC12 HTT-Q103 induced, cytoprotection, ATP luminescence, 40 h; active means well fitted curve in the direction sought with a large enough effect; inconclusive means small, poorly fitted or top-dose-only effect, or another doubt; inactive means no such curve, though single readings can be large; an effect the other way counts as inactive or inconclusive; further: % of control where 0% means no effect; nearly all actives have a fitted effect of over 45% in size
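Quantitative HTS on tebufenozide-induced (100 nM) PC12 cells expressing HTTQ103 exon 1–GFP; compounds tested as a concentration series; survival measured via cellular ATP.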
HttQ103 aggreg = mutant huntingtin aggregation inhibition | Potency, µM (doses to about 46.1 µM), for inactives: top-dose activity change, negative = inhibition, most hits filed as inhibitors | AID 1688 | 220,000 tested, 1.1% active | PC12 HttQ103-GFP aggregates, Acumen cytometry, 40 h; active means well fitted curve in the direction sought with a large enough effect; inconclusive means small, poorly fitted or top-dose-only effect, or another doubt; inactive means no such curve, though single readings can be large; an effect the other way counts as inactive or inconclusive; further: on the % scale 0 is the no-effect control and ±100 the full control effect; nearly all actives have a fitted effect of over 60% in size
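Multiplexed with ATP-based cell death, this channel scores GFP aggregates in PC12 cells expressing inducible HTTex1-Q103-GFP. Induction used 100 nM tebufenozide; compounds were tested in concentration series.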
ALDH1A1 block = ALDH1A1 (human) enzyme inhibition; P00352; Purified ALDH1A1, NADH fluorescence, propionaldehyde substrate; Potency, µM (top dose mostly 75.3 µM), inactives show at the highest dose activity, negative = inhibition, actives largely listed as inhibitors; 220,000 tested, 7.3% active; AID 1030;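 further: plate controls were no enzyme wells and a reference inhibitor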
Target sequence (P00352 whole entry, looked up): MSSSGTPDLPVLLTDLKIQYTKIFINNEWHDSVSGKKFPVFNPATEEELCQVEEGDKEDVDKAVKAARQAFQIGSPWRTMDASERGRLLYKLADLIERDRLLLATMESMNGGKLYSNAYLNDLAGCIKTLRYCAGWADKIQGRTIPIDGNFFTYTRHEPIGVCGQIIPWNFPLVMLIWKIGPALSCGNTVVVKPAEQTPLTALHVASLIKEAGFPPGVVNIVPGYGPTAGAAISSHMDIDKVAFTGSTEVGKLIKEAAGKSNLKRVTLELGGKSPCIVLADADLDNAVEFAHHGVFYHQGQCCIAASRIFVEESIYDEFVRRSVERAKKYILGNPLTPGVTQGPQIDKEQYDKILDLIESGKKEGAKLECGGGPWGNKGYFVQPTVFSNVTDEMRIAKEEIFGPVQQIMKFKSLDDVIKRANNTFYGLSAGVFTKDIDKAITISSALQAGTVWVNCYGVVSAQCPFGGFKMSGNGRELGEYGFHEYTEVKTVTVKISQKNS
HPGD inh = inhibitors of human 15-hydroxyprostaglandin dehydrogenase (HPGD); AID 894; purified HPGD, NADH fluorescence kinetic, PGE2 substrate; 150,000 tested, 4.3% active; Potency, µM, for inactives: top-dose activity change, negative = inhibition, usual class: inhibitors; P15428; further: on the % scale 0 is the no-effect control and ±100 the full control effect
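20 nM HPGD preincubated 15 min at room temperature with compound in 50 mM Tris-HCl pH 8, 0.01% Tween 20. Started with 1 mM NAD+ and 30 uM prostaglandin E2; NADH fluorescence (360/450 nm) read 5 times over 30-s intervals, last minus first.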
JMJD2E inh = JMJD2E (human) inhibition; B2RXH2; JMJD2E catalytic domain, FDH-coupled NADH fluorescence (FDH is formaldehyde dehydrogenase); Potency, µM (doses to about 57.1 µM), inactives show top-dose activity change, negative = inhibition, actives largely listed as inhibitors; 230,000 tested, 1.6% active; AID 2147;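 further: 0% = wells with enzyme and -100% = buffer wells without enzyme; nearly all actives have a fitted effect of over 50% in size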
Lamin A splicing = changes lamin A minigene splicing in HeLa cells. 200,000 tested, 0.01% active. Potency, µM (series often up to 46.1 µM), for the others: at the top dose ratio change, negative = inhibition, most hits filed as inhibitors. AID 1487. HeLa LMNA splicing GFP/RFP minigene ratio, 48 h; active means well fitted inhibition curve with a large enough effect in the signal ratio, with a control signal flat, not every such curve was filed as active; inconclusive means small, poorly fitted or top-dose-only effect, or effect the other way, or a change in a side signal; the % refers to the signal ratio; further: on the % scale 0 is the no-effect control and ±100 the full control effect
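S3 HeLa cells stably expressing lamin A-EGFP splicing minigene plus DsRed2, 600 cells/well, 48 h compound exposure at 37C. Laser-scanning cytometry; analysed as GFP (500-530 nm)/RFP (575-640 nm) total intensity ratio; 0.5% DMSO vehicle.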
Active calls of the source: *; ? = inconclusive; / = no result shown; [ ] = remark or other dose. Most compounds without a hit are left out; they make up all but 9.2% or so of the library. Unless noted, the call rests on the fitted dose curve; in most records, active means well fitted inhibition curve with a large enough effect (not every such curve was filed as active); inconclusive means small, poorly fitted or top-dose-only effect, or another doubt; inactive means no such curve, though single readings can be large or run the other way. Potency means the concentration at half of the fitted maximal effect.

SMILES	HTT cytoprotect	HttQ103 aggreg	ALDH1A1 block	HPGD inh	JMJD2E inh	Lamin A splicing
CC(C)(C)C1CCc2sc(C(=O)NNC(=O)CCl)cc2C1 (stereo unspecified)	-80.5%	-20.0%	3.16µM*	/	-5.3%	/
CCc1ccc(CCC(=O)Nc2nccs2)o1	-8.4%	1.6%	17.8µM*	-27.8%	9.3%	5.3%
O=C(O)CCC(=O)Nc1ccccc1Oc1ccccc1	?	31.2%	6.5%	/	-7.6%	-3.8%[46 µM]
N=c1ccn(Cc2ccc(Cl)cc2)cc1	-82.6%[0.074 µM]	6.31µM*	25.1µM*	-11.9%	-2.6%	?
CN(C)c1ccc(CN2CCC(C(N)=O)CC2)cc1	-2.7%[10 µM]	-6.6%[9.22 µM]	?	/	28.2µM*	1.1%[46 µM]
Cc1cccc(N2C(=O)CC(N3CCN(c4cccc(C(F)(F)F)c4)CC3)C2=O)c1 (stereo unspecified)	-4.1%	-10.1%	28.2µM*	-20.1%	-1.9%	-6.1%
Nc1ccc(S(N)(=O)=O)cc1N	-9.3%[10 µM]	-27.4%[9.22 µM]	/	/	7.94µM*	-9.9%[46 µM]
CN(C)C1CCN(C(=O)c2ccc(-n3c(=O)c(=O)[nH]c4ccccc43)cc2)C1 (stereo unspecified)	/	/	9.2%	-6.6%	/	/
O=C(CSc1nccc(=O)[nH]1)Nc1ccc(F)c(Cl)c1	-0.9%	-4.7%	?	-25.4%	1.2%	-1.4%
Cc1noc(C)c1CSCC(=O)N1CCN(c2ccc([N+](=O)[O-])cc2)CC1	2.0%	0.4%[9.22 µM]	22.4µM*	-7.3%	2.4%	?
C#CC(=O)N(c1cccc(OC)c1)C(C(=O)NC1CCCC1)c1cccs1 (stereo unspecified)	-7.5%	21.9%	15.8µM*	?	-0.9%	?
Cn1nnnc1SCCCNCc1ccc(-c2cccc(Cl)c2)o1	/	/	/	/	/	-10.3%[46 µM]
CO[C@]1(NC(=O)C2SC(=C(C(N)=O)C(=O)O)S2)C(=O)N2C(C(=O)O)=C(CSc3nnnn3C)CS[C@H]21 (stereo partly specified)	?	9.1%[20.6 µM]	8.1%[20.9 µM]	1.0%	7.3%[25.5 µM]	?
C[C@H]1[C@H](C)CC[C@]2(C(=O)O)CC[C@]3(C)C(=CC[C@@H]4[C@]5(C)C[C@H](O)[C@@H](O)[C@@](C)(CO)[C@@H]5[C@H](O)C[C@@]43C)[C@H]12	-14.5%[10 µM]	/	/	/	/	/
COC(=O)c1ccccc1NC(=S)NC(NC(=O)COc1ccccc1)C(Cl)(Cl)Cl (stereo unspecified)	17.4%	-1.3%	?	22.4µM*	?	?
O=C(NCCCN1CCCCCC1)C(c1ccccc1)C1CCCCC1 (stereo unspecified)	-35.3%	/	-6.7%	/	/	/
COc1cccc(-n2nnc3c(=O)n(CC(=O)Nc4ccc(C)cc4)cnc32)c1	-20.1%	-0.2%[9.22 µM]	4.9%	/	-2.0%	/
O=[N+]([O-])c1cc([N+](=O)[O-])c(N2CCCCCC2)cc1NCCO	-8.2%	-7.1%	2.24µM*	-10.4%	3.4%	20.2%
CNc1ccc(O)cc1	-102.8%	/	2.24µM*	12.6µM*	/	/
O=C(NCc1ccccc1)c1cccc(COc2ccc(Cl)cc2)c1	-39.1%	?	?	-27.2%	2.0%	-3.2%
CN1/C(=C\C(=O)Nc2ccc(Br)cc2)C(C)(C)c2ccccc21	-0.8%[10 µM]	-11.0%	?	-5.9%	?	?
COc1ccc(CCNC(=O)COC(=O)COc2ccc(Cl)cc2)cc1OC	-19.4%	-1.6%	8.8%	/	9.6%	-15.7%[46 µM]
COC(=O)c1ccccc1NC(=S)NC(=O)c1cccc2ccccc12	-38.7%	-6.8%	10µM*	-23.6%	?	3.9%
Nc1nc(N)c2nc(-c3ccccc3)c(N)nc2n1	-93.4%	3.6%	?	?	?	?
COCCNc1nc(-c2cccc(OC)c2)nc2ccccc12	2.3%	/	9.7%	-15.7%	-9.6%	-3.3%
CCN(CC)c1ccc2c(c1)C(=O)N(C)C2=O	-11.4%[1.9 µM]	12.9%	?	17.8µM*	-0.6%	9.7%
COc1ccc(-c2ccc(/C=N/N3C(=O)C4C5C=CC(C6CC56)C4C3=O)o2)c([N+](=O)[O-])c1 (stereo unspecified)	6.5%[10 µM]	-1.5%	10µM*	25.1µM*	4.4%	-20.3%
COc1ccc(/C=N/n2cnn(Cc3ccccc3Cl)c2=S)cc1	-11.4%[10 µM]	0.5%	10µM*	/	-16.6%	-5.9%[46 µM]
